# Many of the other results were omitted from the sample, so the strongest signals are more common in it than they were.
# B1: HA-61200 (Pseudomonas aeruginosa), Q02SP8_PSEAB (protein)
# chain: MNKCYALVWNVSQGCWNVVSEGSRRRGKPAGAKAAIASVLALLGATALAPAYALPSGGTVVGGSANGEIHLSGGNSLSVNQKVDKLIANWDSFSVAAGERVIFNQPSSSSIALNRVIGTKASDIQGRIDANGQVFLVNPNGVLFGRGAQVNVGGLVASTLDITDAEFNGNSSRYRFTGPSTNGVLNHGGAITAAEGGSIALLGAQVDNRGTVLAQMGGVGLGAGSDLTLNFDGNKLLDIRVDAGVANALASNGGLLKADGGRVLMAARTANALLNTVVNSQGAIEARSLRGKNGRIVLDG
# Key:
# Test in all cases: glycan array binding signal (z-score within array); higher = stronger binding
# Conditions in all cases: glycan notation: IUPAC condensed, linker removed
# Fuc(a1-2)Gal(b1-3)GlcNAc = molecular target: Fuc(a1-2)Gal(b1-3)GlcNAc
# Method in brief: (§1)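 Negative Z-scores can be read as non-binding. The Z-score is calculated within each array and then averaged across arrays of one protein sequence at different concentrations or buffers and across linkers. Arrays, 3228 in all, were curated from the Consortium for Functional Glycomics database and kept only where the protein sequence was available.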
# [1] = molecular target: Fuc(a1-2)Gal(b1-3)GlcNAc(b1-2)Man(a1-3)[Fuc(a1-2)Gal(b1-3)GlcNAc(b1-2)Man(a1-6)]Man(b1-4)GlcNAc(b1-4)GlcNAc
# Method in brief: as §1
# [2] = molecular target: Fuc(a1-2)Gal(b1-3)[Fuc(a1-4)]GlcNAc(b1-3)[Gal(b1-4)GlcNAc(b1-6)]Gal(b1-4)Glc
# Method in brief: as §1
# [3] = molecular target: Fuc(a1-2)Gal(b1-4)GlcNAc(b1-3)GalNAc
# Method in brief: as §1
# [4] = molecular target: Fuc(a1-2)[Gal(a1-3)]Gal(b1-4)[Fuc(a1-3)]GlcNAc(b1-3)GalNAc
# Method in brief: as §1
# [5] = molecular target: Fuc(a1-3)[Gal(b1-4)]GlcNAc6S
# Method in brief: as §1
# Gal(a1-3)Gal = molecular target: Gal(a1-3)Gal
# Method in brief: as §1
# [6] = molecular target: Gal(a1-3)Gal(b1-3)GlcNAc(b1-2)Man(a1-3)[Gal(a1-3)Gal(b1-3)GlcNAc(b1-2)Man(a1-6)]Man(b1-4)GlcNAc(b1-4)GlcNAc
# Method in brief: as §1
# [7] = molecular target: Gal(a1-4)Gal(b1-3)GlcNAc(b1-2)Man(a1-3)[Gal(a1-4)Gal(b1-3)GlcNAc(b1-2)Man(a1-6)]Man(b1-4)GlcNAc(b1-4)GlcNAc
# Method in brief: as §1
# [8] = molecular target: Gal(b1-3)GlcNAc(a1-3)Gal(b1-4)GlcNAc
# Method in brief: as §1
# [9] = molecular target: Gal(b1-3)GlcNAc(b1-2)Man(a1-3)[Gal(b1-3)GlcNAc(b1-2)Man(a1-6)]Man(b1-4)GlcNAc(b1-4)[Fuc(a1-6)]GlcNAc
# Method in brief: as §1
# [10] = molecular target: Gal(b1-3)GlcNAc(b1-3)Gal(b1-4)GlcNAc(b1-3)Gal(b1-4)GlcNAc(b1-2)[Gal(b1-3)GlcNAc(b1-3)Gal(b1-4)GlcNAc(b1-3)Gal(b1-4)GlcNAc(b1-6)]Man(a1-6)[Gal(b1-3)GlcNAc(b1-3)Gal(b1-4)GlcNAc(b1-3)Gal(b1-4)GlcNAc(b1-2)Man(a1-3)]Man(b1-4)GlcNAc(b1-4)[Fuc(a1-6)]GlcNAc
# Method in brief: as §1
# [11] = molecular target: Gal(b1-3)GlcNAc(b1-6)GalNAc
# Method in brief: as §1
# [12] = molecular target: Gal(b1-3)[Neu5Ac(a2-6)]GalNAc
# Method in brief: as §1
# [13] = molecular target: Gal(b1-4)GlcNAc(b1-2)[Gal(b1-4)GlcNAc(b1-6)]Man(a1-6)[GlcNAc(b1-4)][Gal(b1-4)GlcNAc(b1-2)Man(a1-3)]Man(b1-4)GlcNAc(b1-4)GlcNAc
# Method in brief: as §1
# [14] = molecular target: Gal(b1-4)GlcNAc(b1-3)Gal(b1-4)GlcNAc(b1-3)Gal(b1-4)GlcNAc
# Method in brief: as §1
# [15] = molecular target: Gal(b1-4)GlcNAc(b1-3)Gal(b1-4)GlcNAc(b1-3)Gal(b1-4)GlcNAc(b1-2)Man(a1-3)[Gal(b1-4)GlcNAc(b1-3)Gal(b1-4)GlcNAc(b1-3)Gal(b1-4)GlcNAc(b1-2)Man(a1-6)]Man(b1-4)GlcNAc(b1-4)GlcNAc
# Method in brief: as §1
# [16] = molecular target: Gal(b1-4)GlcNAc(b1-3)Gal(b1-4)GlcNAc(b1-3)Gal(b1-4)GlcNAc(b1-2)Man(a1-3)[Gal(b1-4)GlcNAc(b1-3)Gal(b1-4)GlcNAc(b1-3)Gal(b1-4)GlcNAc(b1-2)Man(a1-6)]Man(b1-4)GlcNAc(b1-4)[Fuc(a1-6)]GlcNAc
# Method in brief: as §1
# [17] = molecular target: Gal(b1-4)GlcNAc(b1-3)Gal(b1-4)GlcNAc(b1-3)Gal(b1-4)GlcNAc(b1-3)Gal(b1-4)GlcNAc(b1-2)Man(a1-3)[Gal(b1-4)GlcNAc(b1-3)Gal(b1-4)GlcNAc(b1-3)Gal(b1-4)GlcNAc(b1-3)Gal(b1-4)GlcNAc(b1-2)Man(a1-6)]Man(b1-4)GlcNAc(b1-4)GlcNAc
# Method in brief: as §1
# [18] = molecular target: Gal(b1-4)GlcNAc(b1-3)Gal(b1-4)GlcNAc(b1-3)Gal(b1-4)GlcNAc(b1-3)Gal(b1-4)GlcNAc(b1-3)Gal(b1-4)GlcNAc(b1-2)Man(a1-3)[Gal(b1-4)GlcNAc(b1-3)Gal(b1-4)GlcNAc(b1-3)Gal(b1-4)GlcNAc(b1-3)Gal(b1-4)GlcNAc(b1-3)Gal(b1-4)GlcNAc(b1-2)Man(a1-6)]Man(b1-4)GlcNAc(b1-4)[Fuc(a1-6)]GlcNAc
# Method in brief: as §1
# [19] = molecular target: Gal3S(b1-3)[Fuc(a1-4)]GlcNAc
# Method in brief: as §1
# GlcA(b1-3)Gal = molecular target: GlcA(b1-3)Gal
# Method in brief: as §1
# [20] = molecular target: GlcNAc(a1-4)Gal(b1-4)GlcNAc
# Method in brief: as §1
# [21] = molecular target: GlcNAc(b1-3)Gal(b1-4)GlcNAc(b1-3)Gal(b1-4)GlcNAc(b1-3)Gal(b1-4)GlcNAc(b1-3)Gal(b1-4)GlcNAc(b1-2)Man(a1-3)[GlcNAc(b1-3)Gal(b1-4)GlcNAc(b1-3)Gal(b1-4)GlcNAc(b1-3)Gal(b1-4)GlcNAc(b1-3)Gal(b1-4)GlcNAc(b1-2)Man(a1-6)]Man(b1-4)GlcNAc(b1-4)GlcNAc
# Method in brief: as §1
# Kdn(a2-3)Gal(b1-3)GalNAc = molecular target: Kdn(a2-3)Gal(b1-3)GalNAc
# Method in brief: as §1
# [22] = molecular target: Man(a1-2)Man(a1-3)[Man(a1-6)]Man(a1-6)[Man(a1-2)Man(a1-3)]Man(b1-4)GlcNAc(b1-4)GlcNAc
# Method in brief: as §1
# [23] = molecular target: Man(a1-3)[Man(a1-6)]Man(a1-6)[Man(a1-3)]Man(b1-4)GlcNAc(b1-4)GlcNAc
# Method in brief: as §1
# [24] = molecular target: Neu5Ac(a2-3)Gal(b1-3)[Neu5Ac(a2-6)]GalNAc
# Method in brief: as §1
# [25] = molecular target: Neu5Ac(a2-3)Gal(b1-4)GlcNAc(b1-2)Man(a1-3)[Neu5Ac(a2-6)Gal(b1-4)GlcNAc(b1-2)Man(a1-6)]Man(b1-4)GlcNAc(b1-4)GlcNAc
# Method in brief: as §1
# [26] = molecular target: Neu5Ac(a2-3)Gal(b1-4)GlcNAc(b1-3)Gal(b1-4)GlcNAc(b1-3)Gal(b1-4)GlcNAc(b1-2)Man(a1-3)[Neu5Ac(a2-3)Gal(b1-4)GlcNAc(b1-3)Gal(b1-4)GlcNAc(b1-3)Gal(b1-4)GlcNAc(b1-2)Man(a1-6)]GalNAc
# Method in brief: as §1
# [27] = molecular target: Neu5Ac(a2-3)Gal(b1-4)[Fuc(a1-3)]GlcNAc6S
# Method in brief: as §1
# [28] = molecular target: Neu5Ac(a2-6)Gal(b1-4)GlcNAc(b1-3)Gal(b1-4)GlcNAc(b1-3)Gal(b1-4)GlcNAc(b1-2)Man(a1-3)[Neu5Ac(a2-6)Gal(b1-4)GlcNAc(b1-3)Gal(b1-4)GlcNAc(b1-3)Gal(b1-4)GlcNAc(b1-2)Man(a1-6)]GalNAc
# Method in brief: as §1
# [29] = molecular target: Neu5Ac(a2-8)Neu5Ac(a2-3)Gal(b1-3)GalNAc(b1-4)[Neu5Ac(a2-8)Neu5Ac(a2-3)]Gal(b1-4)Glc
# Method in brief: as §1
# [30] = molecular target: Neu5Gc(a2-8)Neu5Gc(a2-6)Gal(b1-4)GlcNAc
# Method in brief: as §1
binder,measurement,setting,value
B1,glycan array binding signal (z-score),Fuc(a1-2)Gal(b1-3)GlcNAc,-1.2
same,glycan array binding signal (z-score),[1],4.52
same,glycan array binding signal (z-score),[2],0.396
same,glycan array binding signal (z-score),[3],-0.278
same,glycan array binding signal (z-score),[4],1.01
same,glycan array binding signal (z-score),[5],1.51
same,glycan array binding signal (z-score),Gal(a1-3)Gal,-0.38
same,glycan array binding signal (z-score),[6],5.54
same,glycan array binding signal (z-score),[7],9.66
same,glycan array binding signal (z-score),[8],-0.012
same,glycan array binding signal (z-score),[9],5.22
same,glycan array binding signal (z-score),[10],2.44
same,glycan array binding signal (z-score),[11],0.257
same,glycan array binding signal (z-score),[12],-0.393
same,glycan array binding signal (z-score),[13],0.379
same,glycan array binding signal (z-score),[14],-0.492
same,glycan array binding signal (z-score),[15],3.1
same,glycan array binding signal (z-score),[16],3.46
same,glycan array binding signal (z-score),[17],5.18
same,glycan array binding signal (z-score),[18],2.6
same,glycan array binding signal (z-score),[19],0.232
same,glycan array binding signal (z-score),GlcA(b1-3)Gal,-0.781
same,glycan array binding signal (z-score),[20],-0.006
same,glycan array binding signal (z-score),[21],0.298
same,glycan array binding signal (z-score),Kdn(a2-3)Gal(b1-3)GalNAc,-0.393
same,glycan array binding signal (z-score),[22],-0.706
same,glycan array binding signal (z-score),[23],1.41
same,glycan array binding signal (z-score),[24],-0.092
same,glycan array binding signal (z-score),[25],-0.276
same,glycan array binding signal (z-score),[26],3.75
same,glycan array binding signal (z-score),[27],-0.953
same,glycan array binding signal (z-score),[28],4.49
same,glycan array binding signal (z-score),[29],-0.215
same,glycan array binding signal (z-score),[30],-0.263

# Source: the supplement of paper PMC8728848
